# In PubChem BioAssay (EPA / NIEHS):
# Calls of active or inactive are those of the source. The calls were made as follows: active = hit-call score of the fitted dose curve at least 0.9, where 1 is the maximum; inactive = score below 0.9.
# Molecular target: Estrogen receptor (Homo sapiens) (UniProt P03372)
# Experiment: OT_ERa_GFPERaERE_0480: Odyssey Thera (OT) 8-hour HeLa Transcription Induction Assay for Estrogen Receptor (AID 2283381)
# Description: OT_ERa_GFPERaERE_0480 is a cell-based, single-readout assay that uses HeLa, a human cervix cell line, with measurements taken at 8 hours after chemical dosing in a 384-well plate.OT_ERa_GFPERaERE_0480 is one of one assay component(s) measured or calculated from the OT_ERa_GFPERaERE_0480 assay. It is designed to make measurements of fluorescent protein induction, a form of inducible reporter, as detected with optical microscopy: fluorescence microscopy signals by Microscopy technology.Data from the assay component OT_ERa_GFPERaERE_0480 was analyzed into 1 assay endpoint. This assay endpoint, OT_ERa_EREGFP_0480, was analyzed in the positive analysis fitting direction relative to DMSO as the negative control and baseline of activity. Using a type of inducible reporter, measures of receptor for gain-of-signal activity can be used to understand the reporter gene at the pathway-level as they relate to the gene ESR1. Furthermore, this assay endpoint can be referred to as a primary readout, because the performed assay has only produced 1 assay endpoint. To generalize the intended target to other relatable targets, this assay endpoint is annotated to the nuclear receptor intended target family, where the subfamily is steroidal.
# All assay endpoints are quantified using high content image analysis algorithms.
# Sequence of Estrogen receptor (Homo sapiens) (P03372 whole entry, looked up): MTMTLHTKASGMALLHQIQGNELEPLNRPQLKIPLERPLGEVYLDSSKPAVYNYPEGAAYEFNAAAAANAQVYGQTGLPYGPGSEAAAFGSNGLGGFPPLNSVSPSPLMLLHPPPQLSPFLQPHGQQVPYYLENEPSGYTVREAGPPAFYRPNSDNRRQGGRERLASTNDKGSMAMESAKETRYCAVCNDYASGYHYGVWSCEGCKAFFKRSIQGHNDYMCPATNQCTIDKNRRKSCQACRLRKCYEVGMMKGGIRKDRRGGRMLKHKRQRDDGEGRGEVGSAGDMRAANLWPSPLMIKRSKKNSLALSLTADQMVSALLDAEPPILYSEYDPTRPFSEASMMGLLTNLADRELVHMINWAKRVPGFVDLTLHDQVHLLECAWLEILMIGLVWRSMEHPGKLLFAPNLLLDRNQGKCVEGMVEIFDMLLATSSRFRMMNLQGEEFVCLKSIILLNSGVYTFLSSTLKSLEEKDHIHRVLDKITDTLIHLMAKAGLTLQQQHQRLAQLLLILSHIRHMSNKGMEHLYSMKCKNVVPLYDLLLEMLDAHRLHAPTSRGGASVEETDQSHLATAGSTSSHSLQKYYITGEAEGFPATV
SMILES,outcome,AC50
CCCCCCCCn1sccc1=O,inactive,–
O=C(Nc1ccccc1)c1ccccc1I,inactive,–
O=C(Oc1ccc(Br)cc1)N1CCN2CCC1CC2,inactive,–
CCCCCOC(=O)c1ccccc1C(=O)OCCCCC,–,13 µM (active)
OCCOCCO,inactive,–
Nc1ccc(N=Nc2ccccc2)cc1,inactive,–
ClC1=C(Cl)C2(Cl)C3C(Cl)C=CC3C1(Cl)C2(Cl)Cl (stereo unspecified),inactive,–
[O-][Cl+]O,inactive,–
Brc1ccc(Oc2ccccc2)cc1,inactive,–
CCOc1cccc(C2(N3CCN(c4ccccc4)CC3)CCC(C)CC2)c1 (stereo unspecified),inactive,–
O=[N+]([O-])C(Br)(CO)CO,inactive,–
CNC(=O)Oc1cccc2c1OC(C)(C)C2,inactive,–
OCCCBr,inactive,–
Clc1ccc(C(c2ccc(Cl)cc2)C(Cl)Cl)cc1,–,12.2 µM (active)
[Cl-].[Cl-].[Hg+2],–,65.9 µM (active)
C[N+](C)(C)CC1CO1 (stereo unspecified),inactive,–
CCC[CH2][Sn]([Cl])([CH2]CCC)[CH2]CCC,inactive,–
CO[C@@H]1[C@H](OC(=O)NC(=O)CCl)CC[C@]2(CO2)[C@H]1[C@@]1(C)O[C@@H]1CC=C(C)C,inactive,–
CCC12COCN1COC2,inactive,–
Cn1cc(-c2ccccc2)c(=O)c(-c2cccc(C(F)(F)F)c2)c1,inactive,–
Cc1ccc([N+](=O)[O-])cc1,inactive,–
CC(C)COC(=O)c1ccccc1C(=O)OCC(C)C,–,13.7 µM (active)
COc1cc(C=O)cc2c1[C@H](COC(N)=O)[C@]1(OC(C)=O)ON2C[C@H]2[C@@H]1N2C(C)=O,inactive,–
ClC1=C(Cl)[C@]2(Cl)[C@H]3[C@H]([C@@H]4C=C[C@H]3C4)[C@@]1(Cl)C2(Cl)Cl,inactive,–
CCCCCCCCCCCCCN1CC(C)OC(C)C1 (stereo unspecified),inactive,–
N#CC(Br)Br,inactive,–
